Data on 6 compounds can be found in PubChem BioAssay (NCATS).

In general, viability refers to a read-out of living cells in per cent, often relative to untreated cells.

Where “and” joins values, the source holds several entries; their conditions need not be identical. Equal entries are not always repeated. Records with an inconclusive call do not appear. A number with no mark means an inactive call. Calls of active or inactive are those of the source. Calls come from the whole dose curve; as a rule, active = well fitted curve in the direction sought with a large enough effect; inconclusive = small, poorly fitted or top-dose-only effect, or another doubt; inactive = no such curve, though single readings can be large; an effect the other way counts as inactive or inconclusive.

Assay [1] has as its target Cellular tumor antigen p53 (Homo sapiens) (UniProt P04637). As to the kind of experiment: Primary qHTS for small molecule compounds that upregulate eGFP-tagged delta133p53alpha (in N-terminal) cells. (AID 2060322).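 Note: cells pre-induced with doxycycline then dosed without doxycycline; series mostly up to about 56 µM; 0% = DMSO vehicle and 100% = reference activator; nearly all actives have a fitted effect of over 75% in size.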 Particulars: NCI-H358 eGFP-delta133p53alpha fluorescence, 24 h; activation: stronger effect = higher value. Put shortly: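 NCI-H358 cells pre-induced 24 h with 10 ng/ml doxycycline for eGFP-delta133p53alpha, plated dox-free and exposed 24 h at 37C to titrated compounds. Fixed, Hoechst-stained; gated GFP peak intensity by laser scanning cytometry, normalized to DMSO (0%) and 57.5 uM 5-azacytidine (100%).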
For orientation: qHTS replaces the single test concentration by a dilution series.

A short description of assay [2]: BET inhibitor-based combinations targeting novel dependencies in MECOM-rearranged (r) AML: SET-2 cell line (AID 2202231).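 For viability: plate controls were DMSO treated cells for no effect and wells without cells for full effect.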 Note: nearly all actives have a fitted effect of over 35% in size. Note: potency is the fitted concentration of half-maximal effect. Particulars: SET-2 AML cells viability, CellTiter-Glo luminescence, 48 h; viability: stronger effect = lower value, concentration not given here. Put shortly:
(§1)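 Luminescent ATP readout (CellTiter-Glo) after 48 hr drug exposure gives viability. Curves span 11 concentrations and are normalized to DMSO and empty wells. Activity is reported as area under the curve and its Z-transform within each cell line.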
On the technique in general: ATP-based viability assays read luminescence as a measure of living cells.

Assay [3] is described as follows: BET inhibitor-based combinations targeting novel dependencies in MECOM-rearranged (r) AML: OCI-AML3 cell line (AID 2202232). Note: nearly all actives have a fitted effect of over 35% in size. Note: potency is the fitted concentration of half-maximal effect. Particulars: Potency: OCI-AML3 viability. Put shortly: as §1
Assay [4] can be described thus: BET inhibitor-based combinations targeting novel dependencies in MECOM-rearranged (r) AML: MV-4-11 cell line (AID 2202233). Note: nearly all actives have a fitted effect of over 45% in size. Note: potency is the fitted concentration of half-maximal effect. Put shortly: (§2)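 Luminescent ATP readout (CellTiter-Glo, 15 min at room temperature) after 48 hr drug exposure gave viability. Dose-response curves, normalized to DMSO and empty-well controls, were summarized as area under the curve and its mean-centred Z-score.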

Assay [5] can be described thus: BET inhibitor-based combinations targeting novel dependencies in MECOM-rearranged (r) AML: HNT-34 cell line (AID 2202234). Note: nearly all actives have a fitted effect of over 35% in size. Note: potency is the fitted concentration of half-maximal effect. Put shortly:
as §2

Assay [6] in a line: BET inhibitor-based combinations targeting novel dependencies in MECOM-rearranged (r) AML: UCSD-AML1 cell line (AID 2202235). Note: nearly all actives have a fitted effect of over 40% in size. Note: potency is the fitted concentration of half-maximal effect. Put shortly: as §2
A short description of assay [7]: BET inhibitor-based combinations targeting novel dependencies in MECOM-rearranged (r) AML: AML-191 cell line (AID 2202236; note: nearly all actives have a fitted effect of over 35% in size; note: potency is the fitted concentration of half-maximal effect). Put shortly: as §1
Assay [8] in a line: BET inhibitor-based combinations targeting novel dependencies in MECOM-rearranged (r) AML: AML-194 cell line (AID 2202237; note: nearly all actives have a fitted effect of over 40% in size; note: potency is the fitted concentration of half-maximal effect). The method in brief: as §1

Chain of Cellular tumor antigen p53 (Homo sapiens) (P04637 whole entry, looked up): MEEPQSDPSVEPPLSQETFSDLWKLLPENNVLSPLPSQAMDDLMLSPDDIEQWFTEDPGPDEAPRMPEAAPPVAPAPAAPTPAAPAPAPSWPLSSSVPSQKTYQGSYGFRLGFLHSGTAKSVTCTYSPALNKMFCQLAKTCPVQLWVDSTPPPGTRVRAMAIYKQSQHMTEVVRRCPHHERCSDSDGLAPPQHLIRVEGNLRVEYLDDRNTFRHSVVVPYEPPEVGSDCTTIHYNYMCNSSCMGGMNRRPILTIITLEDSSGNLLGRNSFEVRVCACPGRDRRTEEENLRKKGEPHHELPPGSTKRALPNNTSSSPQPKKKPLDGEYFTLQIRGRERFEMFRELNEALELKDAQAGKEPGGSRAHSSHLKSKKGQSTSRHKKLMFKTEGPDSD

Regarding `COc1ccc(CCN(C)CCCOc2ccc(S(=O)(=O)c3[nH]c4ccccc4c3C(C)C)cc2)cc1OC`, the activation in assay [1] was -2.61%. The Potency in assay [2] is 26.3 µM (active); in assay [3] it was 16.6 µM (active); in assay [4], 11.8 µM (active); in assay [5], 18.6 µM (active); in assay [6] it was 14.8 µM (active); in assay [7], 18.6 µM (active). In assay [8], the Potency is 14.8 µM (active).

Turning to `CC(=O)SCC(Cc1ccccc1)C(=O)NCC(=O)OCc1ccccc1` (stereo not drawn), in assay [1], the activation was 16.6%. Further, the viability in assay [2] is 105%. Moreover, the Potency result in assay [3], in assay [4], in assay [5], in assay [6], in assay [7] and in assay [8] was “inactive” in each case.

With `NS(=O)(=O)c1cccc2c1C(=O)c1cccc(O)c1C2=O`, in assay [1], the activation is -16%. Besides, the Potency in assay [2] was 2.95 µM (active); in assay [3] it was 1.66 µM (active); in assay [4], 0.332 µM (active); in assay [5] it was 1.86 µM (active); in assay [6], 2.09 µM (active); in assay [7], 2.35 µM (active). The Potency in assay [8] was 2.63 µM (active).

In the case of `CCCN[C@H]1CCc2nc(N)sc2C1`, the activation in assay [1] is 9.21% and 7.7%. For the same compound, the viability in assay [2] is 116%. Further, the Potency result in assay [3], in assay [5], in assay [6], in assay [7] and in assay [8] was “inactive” in each case. For the same compound, in assay [4], the Potency is 0.934 µM (active).

As for `COCCCOc1cc(C[C@@H](C[C@H](N)[C@@H](O)C[C@H](C(=O)NCC(C)(C)C(N)=O)C(C)C)C(C)C)ccc1OC`, the activation in assay [1] was -7.53% and 23.3%. The viability in assay [2] was 124%. Besides, the Potency result in assay [3], in assay [4], in assay [5], in assay [6], in assay [7] and in assay [8] was “inactive” each time.

For the compound `CC(C(=O)O)c1ccc(-c2ccccc2)c(F)c1` (stereo not drawn), the activation in assay [1] is 3.78%. Further, the viability in assay [2] is 111%. For the same compound, the Potency entry in assay [3], in assay [4], in assay [5], in assay [6], in assay [7] and in assay [8] was “inactive” each time.
